Our source for the z-score and composite z-score values is PubChem BioAssay.

Test [1] can be described thus: compound effects on lung adenocarcinoma cell viability – A549, calcein-AM fluorescence, 48 h, basal, profiling panel (AID 1162). Also: test concentration not given here. The note with it: higher = more signal.
A short description of test [2]: compound effects on differentiated 3T3-L1 adipocyte viability – cell-based, 3T3-L1 adipocytes, calcein-AM fluorescence, 48 h, basal, profiling panel (AID 1163). Also: test concentration not given here. To be noted: 3T3-L1 adipocytes viability, higher = more signal.
Test [3] in a line: compound effects on hepatocellular carcinoma cell viability – HepG2, calcein-AM fluorescence, 48 h, basal, profiling panel (AID 1164). Also: test concentration not given here. To be noted: higher = more signal.
Test [4] in a line: compound effects on multiple myeloma cell viability – MM1S, calcein-AM fluorescence, 48 h, basal, profiling panel (AID 1165).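 Also: viability of MM1S multiple myeloma cells under basal unstimulated conditions; test concentration not given here.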 To be noted: higher = more signal.
Test [5] can be described thus: calcein-AM signal in unstimulated myeloma cells – cell-based, calcein-AM fluorescence, 48 h, PK04 Diversity Set, profiling panel (AID 1166).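 Also: cells grown under basal conditions without added stimulus; test concentration not given here.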 To be noted: RPMI8226 myeloma viability, higher = more signal.
A short description of test [6]: JC-1 mitochondrial signal, unstimulated HepG2 cells – cell-based, JC-1 fluorescence, 24 h, 100 nL compound, profiling panel (AID 1167). Also: test concentration not given here. The note with it: HepG2 mitochondrial potential, higher = more signal.
Test [7] in a line: JC-1 mitochondrial signal, unstimulated adipocytes – cell-based, JC-1 fluorescence, 3T3-L1 adipocytes, 24 h, 100 nL compound, profiling panel (AID 1168). Also: test concentration not given here. To be noted: JC-1 mitochondrial fluorescence, higher = more signal, called active from +8 up or from −8 down.
Test [8] in a line: JC-1 mitochondrial signal, unstimulated myeloma cells – cell-based, JC-1 fluorescence, RPMI8226, 24 h, 100 nL compound, profiling panel (AID 1169). Also: test concentration not given here. The note with it: JC-1 mitochondrial potential fluorescence, higher = more signal.
A short description of test [9]: JC-1 mitochondrial signal, unstimulated MM1S myeloma – cell-based, JC-1 fluorescence, 24 h, 100 nL compound, profiling panel (AID 1170). Also: test concentration not given here. The note with it: MM1S mitochondrial potential, higher = more signal.
Test [10] can be described thus: resazurin metabolic signal in A549 cells – cell-based, resazurin fluorescence, 24 h, PK04 Diversity Set, profiling panel (AID 1171). Also: test concentration not given here. To be noted: A549 viability, higher = more signal, called active from +8 up or from −8 down. A general note: Resazurin is reduced to fluorescent resorufin, in cell work by metabolically active cells.
Test [11] is described as follows: resazurin metabolic signal in HepG2 cells – cell-based, resazurin fluorescence, 24 h, PK04 Diversity Set, profiling panel (AID 1172). Also: test concentration not given here. The note with it: HepG2 viability, higher = more signal.
A short description of test [12]: budding yeast growth changes without added modifier – OD600, strain BY4716, 24 h, basal condition, primary screen (AID 1173). To be noted: S. cerevisiae BY4716 growth, OD600, 24 h; higher = more signal, called active from +8 up or from −8 down.
Test [13] in a line: viability profiling in MM1S myeloma cells – cell-based, resazurin fluorescence, basal, 24 h, PK04 Diversity Set, profiling panel (AID 1174). Also: test concentration not given here. The note with it: higher = more signal, called active from +8 up or from −8 down.
Test [14] deals with Dihydroorotate dehydrogenase (quinone), mitochondrial (Plasmodium falciparum (isolate 3D7)) (UniProt Q08210). Put plainly: inhibition of P. falciparum DHODH – biochemical, C-terminal His tag, absorbance 600 nm, primary screen (AID 1175).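 Also: recombinant parasite enzyme with a five histidine tag at its C terminus; test concentration not given here.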 The note with it: PfDHODH enzyme, DCIP absorbance 600 nm; higher = more signal, called active from +8 up or from −8 down.
Test [15] can be described thus: inhibition of PAO1 biofilm formation – strain PAO1, LB-PBS medium, absorbance 600 nm, primary screen (AID 1176). Also: test concentration not given here. The note with it: P. aeruginosa PAO1 growth/biofilm, A600, 12 h; higher = more signal.
A short description of test [16]: growth modulation of vineyard yeast isolate – strain RM11-1a, OD600, basal, 24 h, primary screen (AID 1177).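 Also: cultures grown under basal conditions with no added stressor; test concentration not given here.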 The note with it: S. cerevisiae RM11-1a growth, OD600, 24 h; higher = more signal, called active from +8 up or from −8 down.
Test [17] can be described thus: growth of efflux-deficient E. coli DRC39 – strain DRC39, OD650, 24 h, E. coli filamentation inducers, primary screen (AID 1178).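 Also: growth measured as culture turbidity by optical density at 650 nm; test concentration not given here.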 To be noted: E. coli DRC39 acrAB, higher = more signal, called active from +8 up or from −8 down.
Test [18] can be described thus: growth of efflux-deficient E. coli DRC39 – strain DRC39, OD650, 48 h, E. coli filamentation inducers, primary screen (AID 1179).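 Also: screen aims at cell division blockers that make cells filament.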 The note with it: E. coli DRC39 delta-acrAB growth, higher = more signal, called active from +8 up or from −8 down.
Test [19] can be described thus: viability profiling in RPMI8226 myeloma cells – cell-based, resazurin fluorescence, basal, 24 h, PK04 Diversity Set, profiling panel (AID 1180).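 Also: RPMI8826 multiple myeloma cell line at 5000 cells per well; test concentration not given here.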 To be noted: higher = more signal.
Test [20] has as its target E3 ubiquitin-protein ligase XIAP (Homo sapiens) (UniProt P98170). Put plainly: small molecules binding XIAP protein – biophysical, small-molecule microarray, fluorescence 635 nm, primary screen (AID 1181).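 Also: score merges 667 nm emission and signal to noise over triplicate slides.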 The note with it: higher = more signal.

Calls of active or inactive are those of the source. Unless noted, no rule for the calls is given here.

E3 ubiquitin-protein ligase XIAP (Homo sapiens), sequence (P98170 whole entry, looked up): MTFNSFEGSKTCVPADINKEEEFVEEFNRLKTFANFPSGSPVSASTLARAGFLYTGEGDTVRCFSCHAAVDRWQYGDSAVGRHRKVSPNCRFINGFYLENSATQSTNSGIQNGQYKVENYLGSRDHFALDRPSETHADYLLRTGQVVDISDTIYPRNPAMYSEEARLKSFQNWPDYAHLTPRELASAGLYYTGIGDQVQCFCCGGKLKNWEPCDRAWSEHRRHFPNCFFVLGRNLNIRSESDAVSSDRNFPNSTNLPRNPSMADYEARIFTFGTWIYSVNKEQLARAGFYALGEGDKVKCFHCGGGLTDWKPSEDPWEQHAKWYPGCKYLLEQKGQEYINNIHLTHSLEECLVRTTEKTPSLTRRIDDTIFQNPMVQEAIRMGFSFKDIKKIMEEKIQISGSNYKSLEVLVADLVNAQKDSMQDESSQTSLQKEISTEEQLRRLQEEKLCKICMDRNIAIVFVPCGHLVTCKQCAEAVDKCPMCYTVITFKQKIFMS
Dihydroorotate dehydrogenase (quinone), mitochondrial (Plasmodium falciparum (isolate 3D7)), sequence (Q08210 whole entry, looked up): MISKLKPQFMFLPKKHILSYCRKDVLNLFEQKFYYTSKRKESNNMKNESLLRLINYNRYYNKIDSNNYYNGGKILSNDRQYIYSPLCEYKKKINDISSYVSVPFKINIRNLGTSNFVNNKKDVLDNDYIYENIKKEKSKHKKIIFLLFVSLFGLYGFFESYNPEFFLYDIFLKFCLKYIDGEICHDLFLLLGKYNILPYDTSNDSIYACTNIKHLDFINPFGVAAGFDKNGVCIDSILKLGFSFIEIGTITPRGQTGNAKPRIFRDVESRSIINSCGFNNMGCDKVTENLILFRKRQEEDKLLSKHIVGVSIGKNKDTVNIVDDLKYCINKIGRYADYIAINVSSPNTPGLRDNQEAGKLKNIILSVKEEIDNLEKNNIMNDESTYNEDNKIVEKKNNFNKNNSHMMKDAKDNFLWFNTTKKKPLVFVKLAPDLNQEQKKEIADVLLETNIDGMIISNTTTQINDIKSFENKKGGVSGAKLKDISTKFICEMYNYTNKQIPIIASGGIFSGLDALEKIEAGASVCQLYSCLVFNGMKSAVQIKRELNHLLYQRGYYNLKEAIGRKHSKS

`C=CC[C@H](OC(=O)Nc1ccc(SC)cc1)c1ccc(OCCO)cc1`: the z-score is -0.542 in test [1]; -0.228 in test [2]; -0.91 in [3]; -0.75 in test [4]; 0.329 in test [5]; -1.68 in test [6]. The z-score is -0.313 (inactive) in test [7]; -0.309 in test [8]; -0.227 in test [9]; 0.631 (inactive) in test [10]; 0.826 in test [11]; -3.71 (inactive) in [12]. For the same molecule, the z-score in test [13] is 0.819 (inactive); in test [15], 0.119 (inactive); in test [16], 1.07 (inactive); in test [17], -0.0217 (inactive); in test [18], -0.254 (inactive); in [19], 0.194. Besides, the results for the composite z-score in test [14] and in test [20] were -1.51 (inactive) and 0.0264, respectively.
With `CC(C)CNC(=O)[C@@]1(c2ccc([N+](=O)[O-])cc2)CC(=O)N(C2CCCCC2)[C@@H]1c1ccc(CO)cc1`, the z-score is -0.0452 in test [1]; 0.389 in test [2]; -0.004 in test [3]; -0.41 in test [4]; 0.542 in test [5]; 0.634 in test [6]. The z-score in test [7] is -0.6 (inactive); in [8], -0.426; in [9] it was 0.771; in [10], 0.436 (inactive); in [11], 0.0751; in test [12], -1.68 (inactive). In addition, the z-score is 1.17 (inactive) in [13]; -0.301 (inactive) in test [15]; -0.377 (inactive) in [16]; 0.637 (inactive) in [17]; 0.0367 (inactive) in test [18]; 1.12 in [19]. Moreover, the composite z-score in [14] was -0.0682 (inactive); in [20] it was 0.14.
Take `O=C1O[C@H](c2ccccc2)[C@H](c2ccccc2)N2[C@H]1[C@@H](C(=O)O)[C@]1(C(=O)Nc3ccc(C#CC4(O)CCCCCC4)cc31)[C@H]2c1ccc(O)cc1`: the z-score in test [1] was -0.167; in test [2], 0.685; in test [3] it was -0.714; in test [4], -0.217; in [5] it was 0.265; in test [6], -0.482. The z-score is -0.559 (inactive) in test [7]; -0.0905 in test [8]; -0.705 in test [9]; 0.976 (inactive) in test [10]; 0.934 in [11]; -1.83 (inactive) in [12]. For the same molecule, the z-score in test [13] was 1.36 (inactive); in test [15], 0.734 (inactive); in test [16] it was -0.692 (inactive); in test [17], 0.451 (inactive); in test [18], -0.679 (inactive); in test [19], -0.0544. Also, the composite z-score is -3.2 (inactive) in [14] and -0.248 in test [20].
As for `CC(C)[C@H]1NC(=O)[C@@]23C(=O)N[C@@H](Cc4ccccc4)C2[C@H](C)[C@@]2(C)O[C@H]2C3/C=C/C/C=C\CNC(=O)[C@H](Cc2ccccc2)NC1=O` (stereo not given in full), the z-score in [1] was 0.716; in test [2] it was -0.144; in test [3], 0.42; in test [4] it was -1.08; in test [5], -1.39; in test [6], 0.5. In addition, the z-score in [7] was -0.769 (inactive); in test [8] it was -0.132; in test [9] it was 0.623; in test [10], -0.739 (inactive); in test [11], -0.875; in test [12], -0.516 (inactive). Further, the z-score is -0.504 (inactive) in test [13]; -0.377 (inactive) in test [15]; -0.472 (inactive) in test [16]; -0.0953 (inactive) in test [17]; -1.2 (inactive) in [18]; -1.26 in test [19]. Moreover, the composite z-score was -0.141 (inactive) in test [14] and -0.288 in test [20].
Take `O=C(NCC(O)CO)[C@@]1(CCS(=O)(=O)c2ccccc2)COC(c2ccc(OCCCO)cc2)=N1` (stereo not given in full): the z-score is -0.696 in test [1]; -0.0875 in test [2]; 0.261 in test [3]; -1.29 in test [4]; -0.187 in test [5]; -0.341 in test [6]. Moreover, the z-score is -0.834 (inactive) in [7]; 0.747 in test [8]; -0.815 in test [9]; 1.01 (inactive) in test [10]; 0.114 in test [11]; 0.452 (inactive) in test [12]. For the same molecule, the z-score is -0.169 (inactive) in test [13]; -0.043 (inactive) in [15]; 1.29 (inactive) in test [16]; 0.243 (inactive) in test [17]; -0.135 (inactive) in [18]; -0.159 in [19]. Moreover, the composite z-score in test [14] was 0.699 (inactive); in test [20], -0.0332.
`C=C(/C(=C/C[C@@H](OC(C)=O)c1ccc(OCCO)cc1)c1cc(C(=O)OC)ccc1OC)C(C)C`: the z-score in test [1] was 0.679; in [2], -0.345; in test [3], 0.747; in test [4] it was -1.83; in [5], -0.385; in test [6] it was 0.149. Further, the z-score in [7] is -0.852 (inactive); in test [8], -0.799; in test [9], -0.8; in [10] it was 0.627 (inactive); in test [11], -0.459; in test [12], -0.0855 (inactive). Moreover, the z-score in test [13] is -0.53 (inactive); in test [15], 0.437 (inactive); in test [16], 0.492 (inactive); in [17], -0.0333 (inactive); in [18], 0.0954 (inactive); in [19], -0.161. Moreover, the results for the composite z-score in test [14] and in test [20] were -5.7 (inactive) and 0.0546, respectively.
Regarding `CCCCC(=C=CC[C@H](O)c1ccc(OCCO)cc1)C[C@H](O)c1cc(Cl)cc(Cl)c1O`, the z-score in test [1] was -0.217; in test [2], -0.185; in [3], -0.197; in test [4], -3.34; in test [5] it was -2.76; in test [6], -2.43. Further, the z-score in [7] is -0.368 (inactive); in test [8] it was -0.773; in [9], -0.349; in test [10], 1.17 (inactive); in test [11], 0.984; in test [12], -4.58 (inactive). For the same molecule, the z-score is 0.437 (inactive) in test [13]; 0.579 (inactive) in test [15]; -0.674 (inactive) in test [16]; 0.947 (inactive) in test [17]; 0.514 (inactive) in test [18]; 1.36 in [19]. In addition, the composite z-score in test [14] was -1.74 (inactive); in [20], -0.0773.
